Results filed as inconclusive are left out. Active and inactive are the calls of the source. Unless noted, calls follow the shape of the dose curve; as a rule, active = well fitted curve in the direction sought with a large enough effect; inconclusive = small, poorly fitted or top-dose-only effect, or another doubt; inactive = no such curve, though single readings can be large; an effect the other way counts as inactive or inconclusive.
Assays:
[1] = molecular target: Guanine nucleotide-binding protein G(i) subunit alpha-1 (Homo sapiens) (UniProt P63096); assay: qHTS Assay for Inhibitors of RGS12 GoLoco Motif Activity (Green Fluorophore) (AID 879);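 also: negative values mean loss of peptide binding seen as reduced polarization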
Guanine nucleotide-binding protein G(i) subunit alpha-1 (Homo sapiens), sequence (P63096 whole entry, looked up): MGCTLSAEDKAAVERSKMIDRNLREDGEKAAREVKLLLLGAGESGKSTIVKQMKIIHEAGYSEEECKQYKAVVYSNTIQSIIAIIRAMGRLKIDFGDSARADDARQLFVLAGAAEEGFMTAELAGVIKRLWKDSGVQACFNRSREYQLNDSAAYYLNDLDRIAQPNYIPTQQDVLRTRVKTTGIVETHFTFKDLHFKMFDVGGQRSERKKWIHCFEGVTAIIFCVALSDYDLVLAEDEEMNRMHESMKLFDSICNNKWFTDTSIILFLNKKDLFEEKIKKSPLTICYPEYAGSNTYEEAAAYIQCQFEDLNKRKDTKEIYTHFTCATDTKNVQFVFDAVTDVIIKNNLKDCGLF
How it was run: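 A drop in FITC polarization marked displacement of the FITC-tagged RGS12 GoLoco peptide (10 nM) from Gαi1 (50 nM). Compounds were incubated 10 min at room temperature in Tris pH 7.5 buffer containing 150 mM NaCl, 0.1 mM GDP and 0.05% NP40; unlabeled peptide titration served as control.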

[2] = qHTS Assay for Identification of Small Molecule Agonists for Thrombopoietin (TPO) Signaling Pathway (AID 917)
How it was run: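 Quantitative HTS for pathway activators: compounds were pin-transferred onto IL-3-starved Ba/F3 cells expressing human TPO receptor, TPO was added at its EC50 (26 pM final), and after 24 hrs at 37 C reporter luciferase was measured.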

[3] = molecular target: Pyruvate kinase (Leishmania mexicana) (UniProt Q27686); assay: qHTS Validation Assay for Inhibitors of Leishmania Mexicana Pyruvate Kinase (AID 945)
Pyruvate kinase (Leishmania mexicana), sequence (Q27686 2-499 E452W): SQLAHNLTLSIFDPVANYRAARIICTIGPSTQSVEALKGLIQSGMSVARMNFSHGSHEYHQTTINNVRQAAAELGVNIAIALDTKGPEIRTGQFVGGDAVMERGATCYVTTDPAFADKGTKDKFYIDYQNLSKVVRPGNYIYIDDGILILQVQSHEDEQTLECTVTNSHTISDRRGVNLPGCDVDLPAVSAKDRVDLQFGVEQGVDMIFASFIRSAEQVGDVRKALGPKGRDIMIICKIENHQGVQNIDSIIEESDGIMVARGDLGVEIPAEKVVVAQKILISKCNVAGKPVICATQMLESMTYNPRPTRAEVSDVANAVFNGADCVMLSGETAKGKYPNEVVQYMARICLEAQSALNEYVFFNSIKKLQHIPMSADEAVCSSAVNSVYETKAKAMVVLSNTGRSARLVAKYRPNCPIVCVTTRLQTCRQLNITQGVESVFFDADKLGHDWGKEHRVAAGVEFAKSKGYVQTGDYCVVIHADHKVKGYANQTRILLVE
How it was run: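 The enzyme is a highly purified E451W mutant of LmPYK used at 0.2 nM. It converts 0.5 mM PEP and 0.1 mM ADP over 1 h at room temperature; product ATP is quantified by luciferase luminescence relative to DMSO controls.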

[4] = molecular target: Pyruvate kinase PKM (Homo sapiens) (UniProt P14618); assay: qHTS Assay for Activators of Human Muscle Pyruvate Kinase (AID 954; active = well fitted curve in the direction sought with a large enough effect, not every such curve was filed as active)
Pyruvate kinase PKM (Homo sapiens), sequence (P14618 whole entry, looked up): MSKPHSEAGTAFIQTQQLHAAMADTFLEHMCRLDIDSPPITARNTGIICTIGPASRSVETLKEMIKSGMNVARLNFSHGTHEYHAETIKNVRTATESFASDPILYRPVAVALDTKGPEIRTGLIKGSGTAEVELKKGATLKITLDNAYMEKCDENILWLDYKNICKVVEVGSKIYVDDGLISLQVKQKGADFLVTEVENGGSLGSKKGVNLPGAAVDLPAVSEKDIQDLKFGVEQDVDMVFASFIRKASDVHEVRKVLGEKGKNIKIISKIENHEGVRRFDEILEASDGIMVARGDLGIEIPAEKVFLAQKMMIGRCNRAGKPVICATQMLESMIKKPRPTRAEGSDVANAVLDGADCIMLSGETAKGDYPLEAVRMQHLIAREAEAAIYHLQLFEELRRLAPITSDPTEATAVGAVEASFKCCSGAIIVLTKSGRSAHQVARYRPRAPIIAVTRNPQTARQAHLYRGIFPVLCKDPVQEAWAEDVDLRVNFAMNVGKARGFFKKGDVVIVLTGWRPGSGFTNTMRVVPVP
How it was run: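 Compound pinned into substrate mix (0.5 mM PEP, 0.1 mM ADP), then 0.1 nM PKM2 added; 1 h, RT. Stop/detection luciferase reagent added, luminescence read. Normalized to no-inhibition and no-enzyme or reference-inhibitor controls.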

[5] = molecular target: Alpha-galactosidase A (Homo sapiens) (UniProt P06280); assay: Counterscreen for Glucocerebrosidase Inhibitors: qHTS Assay for Human alpha-Galactosidase at pH 4.5 (AID 992)
Alpha-galactosidase A (Homo sapiens), sequence (P06280 whole entry, looked up): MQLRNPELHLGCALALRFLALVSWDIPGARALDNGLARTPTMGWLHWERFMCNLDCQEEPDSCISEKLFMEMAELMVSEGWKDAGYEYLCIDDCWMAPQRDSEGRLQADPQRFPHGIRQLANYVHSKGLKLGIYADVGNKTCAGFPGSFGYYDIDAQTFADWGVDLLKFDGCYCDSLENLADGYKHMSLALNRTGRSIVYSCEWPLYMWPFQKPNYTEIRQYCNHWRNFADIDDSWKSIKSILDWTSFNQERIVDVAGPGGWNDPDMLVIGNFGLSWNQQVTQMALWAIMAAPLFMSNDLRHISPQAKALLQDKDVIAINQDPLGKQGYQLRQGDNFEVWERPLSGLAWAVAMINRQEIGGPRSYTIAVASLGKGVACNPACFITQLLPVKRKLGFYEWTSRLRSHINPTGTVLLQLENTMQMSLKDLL
How it was run: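 Steps: enzyme (2 nM final), then compound across 0.7 nM to 77 uM, then 80 uM fluorogenic galactopyranoside substrate; incubate 20 min at room temperature; quench at pH 10; measure fluorescence at 365/440 nm.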

[6] = molecular target: alpha-glucosidase (Oryza sativa, rice) (UniProt Q653V4); assay: Counterscreen for Glucocerebrosidase Inhibitors: qHTS Assay for Rice alpha-Glucosidase at pH 5.0 (AID 997)
How it was run: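 Endpoint fluorogenic assay at pH 5.0: compounds (0.7 nM to 77 uM) titrated against 4 nM rice enzyme and 400 uM 4-MU-alpha-glucoside for 20 min at room temperature; NaOH/glycine stop, read ex 365/em 440 nm, Hill-fitted AC50.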

[7] = S16 Schwann cell PMP22 intronic element firefly luciferase assay (AID 624032); also: nearly all actives have a fitted effect of over 30% in size
How it was run: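 Rat S16 Schwann cells stably carrying firefly luciferase driven by a PMP22 intronic element, in 10% FBS, treated 24 h at 37 C. ONE-Glo luminescence normalized to PTC124 control and DMSO (0%); curves classed by r2, magnitude and activity.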

ATS95 = assay: qHTS profiling for inhibitors of Plasmodium falciparum proliferation (AID 504749); also: nearly all actives have a fitted effect of over 60% in size; conditions: P. falciparum in erythrocytes, SYBR Green DNA, 72 h; series mostly up to 12.8 µM
How it was run: (§1)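 Each compound contacts P. falciparum-infected red blood cells for 72 h at 37 C; lysis buffer (Tris, EDTA, saponin, Triton X, SYBR Green I) is added and fluorescence measured next morning; values normalized to controls.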

CP192 = assay: as above; conditions: P. falciparum in erythrocytes, SYBR Green DNA, 72 h; series mostly up to 28.7 µM
How it was run: as §1

CP260 = assay: as above; conditions: P. falciparum in erythrocytes, SYBR Green DNA, 72 h; series mostly up to 12.8 µM
How it was run: as §1

CP266 = assay: as above; conditions: P. falciparum in erythrocytes, SYBR Green DNA, 72 h; series mostly up to 28.7 µM
How it was run: as §1

CP269 = assay: as above; conditions: P. falciparum in erythrocytes, SYBR Green DNA, 72 h; series mostly up to 12.8 µM
How it was run: as §1

CP297 = assay: as above; conditions: P. falciparum in erythrocytes, SYBR Green DNA, 72 h; series mostly up to 12.8 µM
How it was run: as §1

CP315 = assay: as above; conditions: P. falciparum in erythrocytes, SYBR Green DNA, 72 h; series mostly up to 12.8 µM
How it was run: as §1

DIV14 = assay: as above; conditions: P. falciparum in erythrocytes, SYBR Green DNA, 72 h; series mostly up to 12.8 µM
How it was run: as §1

DIV17 = assay: as above; conditions: P. falciparum in erythrocytes, SYBR Green DNA, 72 h; series mostly up to 12.8 µM
How it was run: as §1

GB4 = assay: as above; conditions: P. falciparum in erythrocytes, SYBR Green DNA, 72 h; series mostly up to 12.8 µM
How it was run: as §1

P93_24 = assay: as above; conditions: P. falciparum in erythrocytes, SYBR Green DNA, 72 h; series mostly up to 12.8 µM
How it was run: as §1

W2 = assay: as above; conditions: P. falciparum in erythrocytes, SYBR Green DNA, 72 h; series mostly up to 12.8 µM
How it was run: as §1

[8] = molecular target: Cytochrome P450 3A4 (Homo sapiens) (UniProt P08684); assay: qHTS Assay for Activators of Cytochrome P450 3A4 (AID 885); also: nearly all actives have a fitted effect of over 65% in size
Cytochrome P450 3A4 (Homo sapiens), sequence (P08684 whole entry, looked up): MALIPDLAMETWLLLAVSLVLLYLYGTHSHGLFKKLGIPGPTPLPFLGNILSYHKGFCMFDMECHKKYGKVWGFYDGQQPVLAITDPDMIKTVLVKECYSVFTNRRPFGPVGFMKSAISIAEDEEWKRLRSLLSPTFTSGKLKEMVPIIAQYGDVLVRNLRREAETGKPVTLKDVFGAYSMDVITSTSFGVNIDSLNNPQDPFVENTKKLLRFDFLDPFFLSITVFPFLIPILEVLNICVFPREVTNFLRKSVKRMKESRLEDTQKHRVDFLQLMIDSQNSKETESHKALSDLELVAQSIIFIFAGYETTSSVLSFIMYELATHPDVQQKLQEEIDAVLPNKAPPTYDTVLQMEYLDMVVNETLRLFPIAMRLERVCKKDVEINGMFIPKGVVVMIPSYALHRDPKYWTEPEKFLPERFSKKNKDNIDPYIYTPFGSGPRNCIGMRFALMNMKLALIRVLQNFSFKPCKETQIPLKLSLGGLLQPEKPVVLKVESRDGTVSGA
How it was run: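 Human CYP3A4 dealkylates Luciferin-PPXE to luciferin, which luciferase detection converts to light. Substrate was at its KM (25uM), buffer 200mM KPO4, reaction 60 min at RT.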

Measured: Potency

CCN1CCC[C@@H]1CNC(=O)c1cc(S(N)(=O)=O)ccc1OC
inactive: [1] | [2] | [3] | [4] | [5] | [6]

COc1ccccc1OC[C@H](O)COC(N)=O
not listed: [1] | [2] | [3] | [4] | [5] | [6] | [8]
inactive: all other assays above

CCCN[C@@H](C)C(=O)Nc1c(C)csc1C(=O)OC
not listed: [1] | [2] | [3] | [4] | [5] | [6] | [7]
inactive: all other assays above

COc1ccc(C[C@@H]2c3cc(OC)c(OC)cc3CC[N@+]2(C)CCC(=O)OCCCCCOC(=O)CC[N@@+]2(C)CCc3cc(OC)c(OC)cc3[C@H]2Cc2ccc(OC)c(OC)c2)cc1OC
not listed: [1] | [2] | [3] | [4] | [5] | [6] | [7] | CP192
inactive: all other assays above

Cn1c(=O)c2c(ncn2C[C@@H](O)CO)n(C)c1=O
not listed: [1] | [2] | [3] | [4] | [5] | [6] | [8]
inactive: all other assays above

CC1(C)S[C@@H]2[C@H](NC(=O)[C@H](C(=O)O)c3ccsc3)C(=O)N2[C@H]1C(=O)O
inactive: [7] | ATS95 | CP192 | CP266 | CP269 | CP315 | DIV14 | DIV17 | GB4 | P93_24 | W2

CCC[C@H]1C(=O)N2C(N(C)C)=Nc3ccc(C)cc3N2C1=O
not listed: [1] | [2] | [3] | [4] | [5] | [6] | [8]
inactive: all other assays above

NC(=O)OC[C@H](O)COc1ccc(Cl)cc1
not listed: [1] | [2] | [3] | [4] | [5] | [6] | [8]
inactive: all other assays above
